These results are taken from paper PMC7862700, “An all-to-all approach to the identification of sequence-specific readers for epigenetic DNA modifications on cytosine”.

Common to all, as to experiment: DAPPL (digital affinity profiling via proximity ligation, sequencing); 10 mM Tris-HCl pH 7.5, 50 mM NaCl, 1 mM DTT, 4% glycerol, room temperature, 30 min; GST-TFs on glutathione beads, 16-mer random dsDNA library, 0.1% formaldehyde crosslink after washing; high values mean tight binding
One assay addresses T1, FEV (Homo sapiens, UniProt Q99581 1-238).
T1 sequence: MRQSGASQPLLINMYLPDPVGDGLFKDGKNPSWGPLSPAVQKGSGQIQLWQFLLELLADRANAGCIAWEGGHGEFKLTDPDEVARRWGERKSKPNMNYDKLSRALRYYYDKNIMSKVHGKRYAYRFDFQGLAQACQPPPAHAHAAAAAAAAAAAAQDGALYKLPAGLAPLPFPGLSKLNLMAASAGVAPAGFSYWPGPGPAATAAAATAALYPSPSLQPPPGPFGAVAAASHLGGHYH
To be noted: protein: recombinant; tags: N-terminal GST; dsDNA, one strand shown. The method in brief:
(§1)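 Human transcription factors carrying a GST fusion were produced in yeast, bound to glutathione beads, tagged with DNA barcodes and pooled together with a tag-only sample. Each pool was held with 200 nmole of a random double-stranded 16-mer DNA library in Tris/NaCl/DTT/glycerol buffer for 30 min at room temperature, then washed, crosslinked in 0.1% formaldehyde, proximity-ligated with BsaI/T4 ligase (1 h, 37 °C), PCR-amplified and sequenced on an Illumina NextSeq500. Binding signal is the read frequency of each hexamer for a given factor divided by its frequency in the tag-only sample.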

In a further assay the target is ETV5 (Homo sapiens, UniProt P41161 1-510). To be noted: protein: recombinant; tags: N-terminal GST; dsDNA, one strand shown. The method in brief:
as §1

The target in the next assay is HSF1 (Homo sapiens, UniProt Q00613 1-529). The note with it: protein: recombinant; tags: N-terminal GST; chain copies: 3; dsDNA, one strand shown. In a few lines: as §1
The target in a further assay is T2, SPIC (Homo sapiens, UniProt Q8N5J4 1-248).
T2 sequence: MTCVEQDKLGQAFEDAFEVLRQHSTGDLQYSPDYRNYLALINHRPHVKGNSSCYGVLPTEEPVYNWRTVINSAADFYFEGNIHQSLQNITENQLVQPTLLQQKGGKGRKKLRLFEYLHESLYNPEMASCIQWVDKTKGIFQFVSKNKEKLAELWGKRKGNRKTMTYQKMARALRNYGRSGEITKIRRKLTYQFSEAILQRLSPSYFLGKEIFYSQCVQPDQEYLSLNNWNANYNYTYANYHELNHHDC
To be noted: protein: recombinant; tags: N-terminal GST; dsDNA, one strand shown. In a few lines:
as §1

A further assay addresses ELF4 (Homo sapiens, UniProt Q99607 1-663). The note with it: protein: recombinant; tags: N-terminal GST; dsDNA, one strand shown. The method in brief:
as §1

For the next assay, the target named is T3, ELK4 (Homo sapiens, UniProt P28324-2 1-405).
T3 sequence: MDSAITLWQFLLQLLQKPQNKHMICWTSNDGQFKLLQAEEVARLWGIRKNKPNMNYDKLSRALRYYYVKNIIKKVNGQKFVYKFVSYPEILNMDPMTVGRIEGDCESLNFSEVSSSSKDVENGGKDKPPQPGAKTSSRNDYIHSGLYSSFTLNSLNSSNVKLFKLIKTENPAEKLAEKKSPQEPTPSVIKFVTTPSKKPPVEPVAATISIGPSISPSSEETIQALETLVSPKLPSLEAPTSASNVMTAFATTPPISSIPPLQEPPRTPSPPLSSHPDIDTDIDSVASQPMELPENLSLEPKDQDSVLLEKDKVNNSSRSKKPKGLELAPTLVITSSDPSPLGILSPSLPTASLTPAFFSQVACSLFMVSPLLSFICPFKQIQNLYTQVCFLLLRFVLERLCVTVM
The note with it: protein: recombinant; tags: N-terminal GST; dsDNA, one strand shown. In a few lines:
as §1

A further assay has as its target T4, ETV2 (Homo sapiens, UniProt O00321 1-342).
T4 sequence: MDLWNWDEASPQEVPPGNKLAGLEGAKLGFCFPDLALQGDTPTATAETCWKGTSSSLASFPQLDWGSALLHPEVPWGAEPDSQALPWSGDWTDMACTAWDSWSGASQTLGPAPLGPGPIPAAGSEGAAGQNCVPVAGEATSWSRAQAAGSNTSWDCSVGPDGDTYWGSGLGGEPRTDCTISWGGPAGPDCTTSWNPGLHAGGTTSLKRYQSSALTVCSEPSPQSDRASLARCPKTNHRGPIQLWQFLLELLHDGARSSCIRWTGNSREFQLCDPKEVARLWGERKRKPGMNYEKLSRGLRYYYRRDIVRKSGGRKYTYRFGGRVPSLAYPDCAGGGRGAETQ
To be noted: protein: recombinant; tags: N-terminal GST; dsDNA, one strand shown. The method in brief:
as §1

The target in another assay is T5, ELF3 (Homo sapiens, UniProt P78545 1-371).
T5 sequence: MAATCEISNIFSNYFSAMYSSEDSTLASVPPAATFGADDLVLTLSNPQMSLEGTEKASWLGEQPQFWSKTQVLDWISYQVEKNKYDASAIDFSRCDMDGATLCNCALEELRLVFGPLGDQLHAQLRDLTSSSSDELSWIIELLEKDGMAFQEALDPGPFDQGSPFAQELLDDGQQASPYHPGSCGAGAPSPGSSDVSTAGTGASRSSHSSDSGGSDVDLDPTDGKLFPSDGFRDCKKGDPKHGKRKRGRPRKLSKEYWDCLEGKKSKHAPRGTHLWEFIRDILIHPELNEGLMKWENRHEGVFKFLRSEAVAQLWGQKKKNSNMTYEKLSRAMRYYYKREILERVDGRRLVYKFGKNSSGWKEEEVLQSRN
The note with it: protein: recombinant; tags: N-terminal GST; dsDNA, one strand shown. In a few lines:
as §1

The next assay addresses CRX (Homo sapiens, UniProt O43186 1-299). To be noted: protein: recombinant; tags: N-terminal GST; dsDNA, one strand shown. In a few lines:
as §1

In another assay the target is ETV1 (Homo sapiens, UniProt P50549 1-477). The note with it: protein: recombinant; tags: N-terminal GST; dsDNA, one strand shown. In a few lines:
as §1

A further assay has as its target T6, ERF (Homo sapiens, UniProt P50548 1-548).
T6 sequence: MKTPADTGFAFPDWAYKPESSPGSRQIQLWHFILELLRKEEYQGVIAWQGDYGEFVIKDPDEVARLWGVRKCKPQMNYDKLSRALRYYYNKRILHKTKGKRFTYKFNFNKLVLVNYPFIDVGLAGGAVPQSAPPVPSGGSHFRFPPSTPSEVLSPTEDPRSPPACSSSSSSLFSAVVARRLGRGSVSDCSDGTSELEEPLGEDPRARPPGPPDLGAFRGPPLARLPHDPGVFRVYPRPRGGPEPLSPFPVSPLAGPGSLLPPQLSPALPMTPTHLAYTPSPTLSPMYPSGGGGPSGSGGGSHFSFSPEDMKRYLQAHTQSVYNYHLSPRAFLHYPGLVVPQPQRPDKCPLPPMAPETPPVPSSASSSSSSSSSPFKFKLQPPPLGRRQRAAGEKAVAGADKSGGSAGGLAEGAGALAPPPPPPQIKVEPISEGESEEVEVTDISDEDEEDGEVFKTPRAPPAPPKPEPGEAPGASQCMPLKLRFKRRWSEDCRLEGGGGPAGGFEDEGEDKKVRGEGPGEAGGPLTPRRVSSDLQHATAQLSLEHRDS
The note with it: protein: recombinant; tags: N-terminal GST; dsDNA, one strand shown. The method in brief:
as §1

Another assay deals with T7, ETV3L (Homo sapiens, UniProt Q6ZN32 1-361).
T7 sequence: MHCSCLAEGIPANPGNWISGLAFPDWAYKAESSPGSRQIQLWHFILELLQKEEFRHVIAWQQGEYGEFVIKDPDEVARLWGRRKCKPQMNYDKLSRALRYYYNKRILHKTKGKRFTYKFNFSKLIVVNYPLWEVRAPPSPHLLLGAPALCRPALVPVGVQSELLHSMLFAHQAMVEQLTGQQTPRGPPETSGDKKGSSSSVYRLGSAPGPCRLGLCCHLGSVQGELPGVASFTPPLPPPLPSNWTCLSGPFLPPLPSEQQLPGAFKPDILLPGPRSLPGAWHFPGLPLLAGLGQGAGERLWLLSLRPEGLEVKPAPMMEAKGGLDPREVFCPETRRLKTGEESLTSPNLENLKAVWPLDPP
To be noted: protein: recombinant; tags: N-terminal GST; dsDNA, one strand shown. In a few lines: as §1

In another assay the target is T8, ETS2 (Homo sapiens, UniProt P15036 1-469).
T8 sequence: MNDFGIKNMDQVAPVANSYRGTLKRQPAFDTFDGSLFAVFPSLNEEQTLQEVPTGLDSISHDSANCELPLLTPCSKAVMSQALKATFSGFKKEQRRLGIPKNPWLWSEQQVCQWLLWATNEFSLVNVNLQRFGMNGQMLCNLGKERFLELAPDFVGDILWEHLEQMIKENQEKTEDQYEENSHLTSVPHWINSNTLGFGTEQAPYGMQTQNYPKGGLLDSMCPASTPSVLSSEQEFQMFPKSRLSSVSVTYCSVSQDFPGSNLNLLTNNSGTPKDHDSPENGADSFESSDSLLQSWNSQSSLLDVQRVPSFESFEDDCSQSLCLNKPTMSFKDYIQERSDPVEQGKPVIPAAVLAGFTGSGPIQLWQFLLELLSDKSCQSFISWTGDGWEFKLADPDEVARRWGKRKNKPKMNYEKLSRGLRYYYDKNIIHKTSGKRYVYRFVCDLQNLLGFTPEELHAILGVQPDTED
The note with it: protein: recombinant; tags: N-terminal GST; dsDNA, one strand shown. The method in brief:
as §1

In a further assay the target is T9, SPDEF (Homo sapiens, UniProt O95238 1-335).
T9 sequence: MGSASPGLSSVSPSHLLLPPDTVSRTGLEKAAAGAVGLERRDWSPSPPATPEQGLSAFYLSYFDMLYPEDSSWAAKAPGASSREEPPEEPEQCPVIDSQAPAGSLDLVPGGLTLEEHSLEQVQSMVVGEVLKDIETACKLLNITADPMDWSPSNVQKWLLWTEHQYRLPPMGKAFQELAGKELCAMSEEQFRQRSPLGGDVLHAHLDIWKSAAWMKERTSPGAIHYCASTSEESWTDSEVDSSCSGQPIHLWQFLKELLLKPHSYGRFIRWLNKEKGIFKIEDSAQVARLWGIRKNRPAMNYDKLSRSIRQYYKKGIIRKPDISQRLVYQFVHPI
To be noted: protein: recombinant; tags: N-terminal GST; dsDNA, one strand shown. In a few lines: as §1

A further assay addresses T10, ETV7 (Homo sapiens, UniProt Q9Y603 1-341).
T10 sequence: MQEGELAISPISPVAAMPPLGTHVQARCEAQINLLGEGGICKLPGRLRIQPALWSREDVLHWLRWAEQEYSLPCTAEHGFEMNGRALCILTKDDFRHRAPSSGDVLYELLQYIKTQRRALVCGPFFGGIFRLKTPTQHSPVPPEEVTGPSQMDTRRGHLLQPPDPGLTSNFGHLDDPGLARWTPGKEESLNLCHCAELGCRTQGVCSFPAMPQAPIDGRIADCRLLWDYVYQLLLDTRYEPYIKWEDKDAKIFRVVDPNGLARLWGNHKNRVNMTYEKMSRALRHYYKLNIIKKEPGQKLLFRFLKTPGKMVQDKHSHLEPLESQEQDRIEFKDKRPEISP
To be noted: protein: recombinant; tags: N-terminal GST; dsDNA, one strand shown. In a few lines:
as §1

The next assay deals with T11, ELF5 (Homo sapiens, UniProt Q9UKW6-2 1-255).
T11 sequence: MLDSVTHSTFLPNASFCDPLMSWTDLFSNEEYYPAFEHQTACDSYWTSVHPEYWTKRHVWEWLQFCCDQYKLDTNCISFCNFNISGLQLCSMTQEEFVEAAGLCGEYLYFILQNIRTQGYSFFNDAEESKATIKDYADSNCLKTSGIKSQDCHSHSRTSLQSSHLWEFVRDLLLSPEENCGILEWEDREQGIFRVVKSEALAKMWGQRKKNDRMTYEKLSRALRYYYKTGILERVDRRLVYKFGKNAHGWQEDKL
The note with it: protein: recombinant; tags: N-terminal GST; dsDNA, one strand shown. In a few lines:
as §1

The next assay deals with T12, ETV3 (Homo sapiens, UniProt P41162-2 1-143).
T12 sequence: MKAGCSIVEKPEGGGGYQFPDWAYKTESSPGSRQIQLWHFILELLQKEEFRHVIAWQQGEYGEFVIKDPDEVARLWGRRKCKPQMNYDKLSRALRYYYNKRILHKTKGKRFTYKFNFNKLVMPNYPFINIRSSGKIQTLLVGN
The note with it: protein: recombinant; tags: N-terminal GST; dsDNA, one strand shown. In a few lines:
as §1

A further assay has as its target ETV6 (Homo sapiens, UniProt P41212 1-452). The note with it: protein: recombinant; tags: N-terminal GST; dsDNA, one strand shown. In a few lines: as §1

ELF4, sequence (Q99607 whole entry): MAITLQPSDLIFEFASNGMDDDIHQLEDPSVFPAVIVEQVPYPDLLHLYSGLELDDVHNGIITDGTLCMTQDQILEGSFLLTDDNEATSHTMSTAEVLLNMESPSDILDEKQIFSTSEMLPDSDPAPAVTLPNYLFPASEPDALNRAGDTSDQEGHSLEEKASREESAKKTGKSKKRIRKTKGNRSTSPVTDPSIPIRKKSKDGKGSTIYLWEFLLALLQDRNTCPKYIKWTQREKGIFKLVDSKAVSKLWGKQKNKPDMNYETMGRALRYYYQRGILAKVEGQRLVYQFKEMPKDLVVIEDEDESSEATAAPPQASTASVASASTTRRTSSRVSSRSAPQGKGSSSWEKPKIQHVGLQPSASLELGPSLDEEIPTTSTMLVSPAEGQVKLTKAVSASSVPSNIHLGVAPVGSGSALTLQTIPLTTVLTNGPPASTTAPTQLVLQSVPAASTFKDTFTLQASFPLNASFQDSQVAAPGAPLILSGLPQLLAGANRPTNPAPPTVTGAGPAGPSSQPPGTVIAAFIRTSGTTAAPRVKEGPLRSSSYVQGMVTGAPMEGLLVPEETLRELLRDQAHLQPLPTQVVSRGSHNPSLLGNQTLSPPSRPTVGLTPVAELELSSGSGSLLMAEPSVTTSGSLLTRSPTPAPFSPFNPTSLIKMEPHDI
HSF1, sequence (Q00613 whole entry): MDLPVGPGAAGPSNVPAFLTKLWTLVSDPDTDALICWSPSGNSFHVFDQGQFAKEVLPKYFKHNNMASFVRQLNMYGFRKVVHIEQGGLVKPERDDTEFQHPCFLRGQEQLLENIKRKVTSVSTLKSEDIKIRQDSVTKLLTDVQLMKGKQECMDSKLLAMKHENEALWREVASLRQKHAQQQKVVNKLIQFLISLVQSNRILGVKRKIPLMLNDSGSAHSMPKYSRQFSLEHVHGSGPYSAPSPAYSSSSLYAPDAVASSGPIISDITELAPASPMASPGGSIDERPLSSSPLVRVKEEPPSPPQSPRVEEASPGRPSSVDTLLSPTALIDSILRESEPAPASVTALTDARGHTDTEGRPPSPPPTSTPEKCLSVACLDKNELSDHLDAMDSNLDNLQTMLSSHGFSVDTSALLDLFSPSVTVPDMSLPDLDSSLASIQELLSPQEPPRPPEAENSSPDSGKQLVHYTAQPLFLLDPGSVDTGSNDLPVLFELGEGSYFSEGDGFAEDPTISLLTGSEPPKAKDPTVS
ETV1, sequence (P50549 whole entry): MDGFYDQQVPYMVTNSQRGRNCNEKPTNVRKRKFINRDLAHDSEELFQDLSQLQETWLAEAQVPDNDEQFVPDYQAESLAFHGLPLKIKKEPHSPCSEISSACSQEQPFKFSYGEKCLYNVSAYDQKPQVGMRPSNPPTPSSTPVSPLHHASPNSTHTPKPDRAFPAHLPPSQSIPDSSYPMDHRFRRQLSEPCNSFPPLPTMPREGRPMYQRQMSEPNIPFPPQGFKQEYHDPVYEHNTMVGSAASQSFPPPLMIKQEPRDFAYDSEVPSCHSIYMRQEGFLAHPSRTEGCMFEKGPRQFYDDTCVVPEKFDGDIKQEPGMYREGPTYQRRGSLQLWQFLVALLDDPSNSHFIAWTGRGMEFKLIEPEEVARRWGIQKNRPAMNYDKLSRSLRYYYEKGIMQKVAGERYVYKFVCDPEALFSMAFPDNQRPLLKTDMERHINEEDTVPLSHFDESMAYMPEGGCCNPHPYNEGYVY
CRX, sequence (O43186 whole entry): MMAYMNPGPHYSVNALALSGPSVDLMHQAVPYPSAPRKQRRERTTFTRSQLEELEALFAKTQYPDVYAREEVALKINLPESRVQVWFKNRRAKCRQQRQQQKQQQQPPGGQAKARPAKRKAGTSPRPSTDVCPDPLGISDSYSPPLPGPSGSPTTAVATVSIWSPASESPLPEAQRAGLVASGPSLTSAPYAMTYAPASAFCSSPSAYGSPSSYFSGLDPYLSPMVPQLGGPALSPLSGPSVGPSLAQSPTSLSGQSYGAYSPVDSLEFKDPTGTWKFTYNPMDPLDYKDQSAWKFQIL
ETV6, sequence (P41212 whole entry): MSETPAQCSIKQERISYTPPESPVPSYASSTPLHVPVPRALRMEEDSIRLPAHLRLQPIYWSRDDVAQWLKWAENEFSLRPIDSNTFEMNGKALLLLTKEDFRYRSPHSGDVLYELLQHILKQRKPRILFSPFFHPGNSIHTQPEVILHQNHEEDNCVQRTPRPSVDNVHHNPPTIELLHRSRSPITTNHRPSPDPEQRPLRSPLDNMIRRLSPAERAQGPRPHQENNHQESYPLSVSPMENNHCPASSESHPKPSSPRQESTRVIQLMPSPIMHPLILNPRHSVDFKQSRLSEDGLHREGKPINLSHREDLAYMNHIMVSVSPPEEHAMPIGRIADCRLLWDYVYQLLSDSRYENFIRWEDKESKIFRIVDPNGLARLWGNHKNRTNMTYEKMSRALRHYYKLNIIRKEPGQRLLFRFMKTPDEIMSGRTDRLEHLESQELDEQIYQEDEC
ETV5, sequence (P41161 whole entry): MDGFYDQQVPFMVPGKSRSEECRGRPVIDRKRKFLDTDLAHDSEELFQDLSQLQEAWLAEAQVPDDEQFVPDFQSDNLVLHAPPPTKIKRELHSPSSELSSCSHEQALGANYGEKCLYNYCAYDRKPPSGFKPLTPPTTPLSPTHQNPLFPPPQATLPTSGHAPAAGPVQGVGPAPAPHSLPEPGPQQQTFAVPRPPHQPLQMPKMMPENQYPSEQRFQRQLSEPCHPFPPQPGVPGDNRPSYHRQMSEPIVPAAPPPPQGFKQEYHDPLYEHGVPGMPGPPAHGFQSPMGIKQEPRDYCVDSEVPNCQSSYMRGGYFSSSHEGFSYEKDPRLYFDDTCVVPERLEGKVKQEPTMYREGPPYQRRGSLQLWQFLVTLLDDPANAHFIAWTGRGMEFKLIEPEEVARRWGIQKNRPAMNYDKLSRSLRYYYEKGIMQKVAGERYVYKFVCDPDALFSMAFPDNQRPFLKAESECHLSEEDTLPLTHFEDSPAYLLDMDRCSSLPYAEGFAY

In the case of ATCCGC, the binding signal was 2.09 fold enrichment (6-mer frequency, TF over GST control) with FEV; 1.78 fold enrichment (6-mer frequency, TF over GST control) in the assay with ETV5; 1.58 fold enrichment (6-mer frequency, TF over GST control) in the assay with HSF1; 1.68 fold enrichment (6-mer frequency, TF over GST control) with SPIC; 1.65 fold enrichment (6-mer frequency, TF over GST control) with ELF4; 1.6 fold enrichment (6-mer frequency, TF over GST control) with ELK4. The binding signal was 1.9 fold enrichment (6-mer frequency, TF over GST control) with ETV2; 1.62 fold enrichment (6-mer frequency, TF over GST control) in the assay with ELF3; 2.06 fold enrichment (6-mer frequency, TF over GST control) with CRX; 1.8 fold enrichment (6-mer frequency, TF over GST control) in the assay with ETV1; 1.71 fold enrichment (6-mer frequency, TF over GST control) in the assay with ERF; 1.84 fold enrichment (6-mer frequency, TF over GST control) with ETV3L. Moreover, the binding signal with ETS2 is 1.89 fold enrichment (6-mer frequency, TF over GST control); in the assay with SPDEF, 2.36 fold enrichment (6-mer frequency, TF over GST control); with ETV7, 1.79 fold enrichment (6-mer frequency, TF over GST control); with ELF5, 2.26 fold enrichment (6-mer frequency, TF over GST control); with ETV3 it was 1.92 fold enrichment (6-mer frequency, TF over GST control); with ETV6, 1.66 fold enrichment (6-mer frequency, TF over GST control).
